{"source": "PubChem BioAssay AID1159580", "about": "(chemical genetic matrix, 2015)", "test": "chemical genetic growth profiling, strain panel (AID 1159580);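 further: tested at 20 µM; growth read once vehicle control cultures reached saturation at 30 °C; 1 = growth at the plate median or of vehicle wells; lower values mean less growth of the strain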", "conditions": "growth OD", "note": "Screen size: about 5,500 compounds; about 2,000 (36%) were called active. Another 18% or so got no clear call; they are omitted. Some of the results follow. A number with no mark means an inactive call. No stated cut-off is given here; in the data, active means normalized growth mostly below about 0.91 (no sharp cut-off); inconclusive means no clear call, values can overlap the other calls; inactive means mostly above about 0.92.", "data": [{"molecule": "COc1ccc(CC(=O)c2ccc(O)cc2O)cc1", "values": [{"measurement": "normalized growth", "setting": "S. cerevisiae deletion strains, locus YKL068W, hits give low values", "result": 0.98}, {"measurement": "normalized growth", "setting": "S. cerevisiae deletion strains, locus YKL085W, strain MDH1 (second series), hits give low values", "result": 0.992}, {"measurement": "normalized growth", "setting": "S. cerevisiae deletion strains, locus YKL085W, strain MDH1, hits give low values", "result": 0.992}, {"measurement": "normalized growth", "setting": "S. cerevisiae deletion strains, locus YKL160W, strain elf1, hits give low values", "result": 0.938}, {"measurement": "normalized growth", "setting": "S. cerevisiae deletion strains, locus YKL190W, strain CNB1, hits give low values", "result": 0.975}, {"measurement": "normalized growth", "setting": "S. cerevisiae deletion strains, locus YKR001C, strain vps1, hits give low values", "result": "0.766 (active)"}, {"measurement": "normalized growth", "setting": "S. cerevisiae deletion strains, locus YKR026C, strain gcn3, hits give low values", "result": 0.988}, {"measurement": "normalized growth", "setting": "S. cerevisiae deletion strains, locus YKR091W, strain srl3, hits give low values", "result": 0.988}, {"measurement": "normalized growth", "setting": "S. cerevisiae deletion strains, locus YLL001W, strain dnm1, hits give low values", "result": 0.944}, {"measurement": "normalized growth", "setting": "S. cerevisiae deletion strains, locus YLL026W, hits give low values", "result": 0.993}, {"measurement": "normalized growth", "setting": "S. cerevisiae deletion strains, locus YLL041C, strain sdh2, hits give low values", "result": 0.99}, {"measurement": "normalized growth", "setting": "S. cerevisiae deletion strains, locus YLR027C, strain aat2, hits give low values", "result": 0.997}, {"measurement": "normalized growth", "setting": "S. cerevisiae deletion strains, locus YLR039C, strain RIC1, hits give low values", "result": 0.686}, {"measurement": "normalized growth", "setting": "S. cerevisiae deletion strains, locus YLR058C, strain SHM2, hits give low values", "result": 0.946}, {"measurement": "normalized growth", "setting": "S. cerevisiae deletion strains, locus YLR102C, strain apc9, hits give low values", "result": 0.966}, {"measurement": "normalized growth", "setting": "S. cerevisiae deletion strains, locus YLR113W, strain HOG1, hits give low values", "result": 0.938}, {"measurement": "normalized growth", "setting": "S. cerevisiae deletion strains, locus YLR221C, strain rsa3, hits give low values", "result": 0.955}, {"measurement": "normalized growth", "setting": "S. cerevisiae deletion strains, locus YLR258W, strain gsy2, hits give low values", "result": 0.984}, {"measurement": "normalized growth", "setting": "S. cerevisiae deletion strains, locus YLR262C, strain YPT6 (second series), hits give low values", "result": "0.768 (active)"}, {"measurement": "normalized growth", "setting": "S. cerevisiae deletion strains, locus YLR262C, strain YPT6, hits give low values", "result": 0.669}, {"measurement": "normalized growth", "setting": "S. cerevisiae deletion strains, locus YLR268W, strain sec22, hits give low values", "result": 0.931}, {"measurement": "normalized growth", "setting": "S. cerevisiae deletion strains, locus YLR320W, strain mms22, hits give low values", "result": 0.895}, {"measurement": "normalized growth", "setting": "S. cerevisiae deletion strains, locus YLR330W, strain CHS5, hits give low values", "result": 0.923}, {"measurement": "normalized growth", "setting": "S. cerevisiae deletion strains, locus YLR342W, strain FKS1 (second series), hits give low values", "result": 0.864}, {"measurement": "normalized growth", "setting": "S. cerevisiae deletion strains, locus YLR342W, strain FKS1, hits give low values", "result": 0.972}, {"measurement": "normalized growth", "setting": "S. cerevisiae deletion strains, locus YLR357W, strain rsc2, hits give low values", "result": 1.01}, {"measurement": "normalized growth", "setting": "S. cerevisiae deletion strains, locus YLR370C, strain arc18, hits give low values", "result": 0.978}, {"measurement": "normalized growth", "setting": "S. cerevisiae deletion strains, locus YLR371W, strain rom2, hits give low values", "result": "0.86 (active)"}, {"measurement": "normalized growth", "setting": "S. cerevisiae deletion strains, locus YLR384C, strain iki3, hits give low values", "result": 0.999}, {"measurement": "normalized growth", "setting": "S. cerevisiae deletion strains, locus YLR418C, strain cdc73, hits give low values", "result": "0.744 (active)"}, {"measurement": "normalized growth", "setting": "S. cerevisiae deletion strains, locus YML016C, strain PPZ1, hits give low values", "result": 0.976}, {"measurement": "normalized growth", "setting": "S. cerevisiae deletion strains, locus YML032C, strain rad52, hits give low values", "result": 0.938}, {"measurement": "normalized growth", "setting": "S. cerevisiae deletion strains, locus YML120C, strain ndi1, hits give low values", "result": 0.988}, {"measurement": "normalized growth", "setting": "S. cerevisiae deletion strains, locus YML124C, strain tub3, hits give low values", "result": 0.981}, {"measurement": "normalized growth", "setting": "S. cerevisiae deletion strains, locus YMR058W, strain fet3, hits give low values", "result": 0.969}, {"measurement": "normalized growth", "setting": "S. cerevisiae deletion strains, locus YMR078C, strain ctf18, hits give low values", "result": 0.956}, {"measurement": "normalized growth", "setting": "S. cerevisiae deletion strains, locus YMR125W, strain sto1, hits give low values", "result": 0.997}, {"measurement": "normalized growth", "setting": "S. cerevisiae deletion strains, locus YMR129W, hits give low values", "result": 0.993}, {"measurement": "normalized growth", "setting": "S. cerevisiae deletion strains, locus YMR205C, strain PFK2, hits give low values", "result": 0.92}, {"measurement": "normalized growth", "setting": "S. cerevisiae deletion strains, locus YMR223W, strain ubp8, hits give low values", "result": 0.952}, {"measurement": "normalized growth", "setting": "S. cerevisiae deletion strains, locus YMR231W, strain pep5, hits give low values", "result": 0.968}, {"measurement": "normalized growth", "setting": "S. cerevisiae deletion strains, locus YMR307W, strain GAS1, hits give low values", "result": 0.688}, {"measurement": "normalized growth", "setting": "S. cerevisiae deletion strains, locus YNL067W, strain RPL9B, hits give low values", "result": 0.945}, {"measurement": "normalized growth", "setting": "S. cerevisiae deletion strains, locus YNL071W, strain lat1, hits give low values", "result": "0.851 (active)"}, {"measurement": "normalized growth", "setting": "S. cerevisiae deletion strains, locus YNL128W, strain TEP1, hits give low values", "result": 0.98}, {"measurement": "normalized growth", "setting": "S. cerevisiae deletion strains, locus YNL153C, strain GIM3, hits give low values", "result": 0.978}, {"measurement": "normalized growth", "setting": "S. cerevisiae deletion strains, locus YNL183C, strain NPR1, hits give low values", "result": 0.91}, {"measurement": "normalized growth", "setting": "S. cerevisiae deletion strains, locus YNL209W, strain ssb2, hits give low values", "result": 0.998}, {"measurement": "normalized growth", "setting": "S. cerevisiae deletion strains, locus YNL233W, strain BNI4, hits give low values", "result": 0.935}, {"measurement": "normalized growth", "setting": "S. cerevisiae deletion strains, locus YNL248C, strain rpa49, hits give low values", "result": 0.987}, {"measurement": "normalized growth", "setting": "S. cerevisiae deletion strains, locus YNL250W, strain rad50, hits give low values", "result": 1.02}, {"measurement": "normalized growth", "setting": "S. cerevisiae deletion strains, locus YNL271C, strain bni1, hits give low values", "result": 0.964}, {"measurement": "normalized growth", "setting": "S. cerevisiae deletion strains, locus YNL298W, strain CLA4, hits give low values", "result": 0.949}, {"measurement": "normalized growth", "setting": "S. cerevisiae deletion strains, locus YNL307C, strain MCK1, hits give low values", "result": "0.699 (active)"}, {"measurement": "normalized growth", "setting": "S. cerevisiae deletion strains, locus YNL322C, strain KRE1 (second series), hits give low values", "result": 0.971}, {"measurement": "normalized growth", "setting": "S. cerevisiae deletion strains, locus YNL322C, strain KRE1, hits give low values", "result": 0.952}, {"measurement": "normalized growth", "setting": "S. cerevisiae deletion strains, locus YNR049C, strain mso1, hits give low values", "result": 0.986}, {"measurement": "normalized growth", "setting": "S. cerevisiae deletion strains, locus YNR052C, strain pop2, hits give low values", "result": 0.973}, {"measurement": "normalized growth", "setting": "S. cerevisiae deletion strains, locus YOL012C, strain htz1", "result": 1.38}, {"measurement": "normalized growth", "setting": "S. cerevisiae deletion strains, locus YOL147C, strain pex11, hits give low values", "result": "0.908 (active)"}, {"measurement": "normalized growth", "setting": "S. cerevisiae deletion strains, locus YOR001W, strain rrp6, hits give low values", "result": 0.998}, {"measurement": "normalized growth", "setting": "S. cerevisiae deletion strains, locus YOR061W, strain CKA2, hits give low values", "result": 0.983}, {"measurement": "normalized growth", "setting": "S. cerevisiae deletion strains, locus YOR069W, strain VPS5, hits give low values", "result": 0.965}, {"measurement": "normalized growth", "setting": "S. cerevisiae deletion strains, locus YOR070C, strain gyp1, hits give low values", "result": 0.962}, {"measurement": "normalized growth", "setting": "S. cerevisiae deletion strains, locus YOR080W, strain dia2, hits give low values", "result": 0.999}, {"measurement": "normalized growth", "setting": "S. cerevisiae deletion strains, locus YOR083W, strain WHI5, hits give low values", "result": 0.946}, {"measurement": "normalized growth", "setting": "S. cerevisiae deletion strains, locus YOR106W, strain vam3, hits give low values", "result": 0.952}, {"measurement": "normalized growth", "setting": "S. cerevisiae deletion strains, locus YOR136W, strain idh2, hits give low values", "result": 0.972}, {"measurement": "normalized growth", "setting": "S. cerevisiae deletion strains, locus YOR144C, strain elg1, hits give low values", "result": 0.966}, {"measurement": "normalized growth", "setting": "S. cerevisiae deletion strains, locus YOR184W, strain ser1, hits give low values", "result": "0.831 (active)"}, {"measurement": "normalized growth", "setting": "S. cerevisiae deletion strains, locus YOR231W, strain MKK1, hits give low values", "result": 0.953}, {"measurement": "normalized growth", "setting": "S. cerevisiae deletion strains, locus YOR265W, strain rbl2, hits give low values", "result": 0.974}, {"measurement": "normalized growth", "setting": "S. cerevisiae deletion strains, locus YOR270C, strain vph1, hits give low values", "result": 0.84}, {"measurement": "normalized growth", "setting": "S. cerevisiae deletion strains, locus YOR290C, strain snf2, hits give low values", "result": 0.929}, {"measurement": "normalized growth", "setting": "S. cerevisiae deletion strains, locus YOR316C, strain cot1, hits give low values", "result": 0.966}, {"measurement": "normalized growth", "setting": "S. cerevisiae deletion strains, locus YPL051W, strain arl3, hits give low values", "result": "0.885 (active)"}, {"measurement": "normalized growth", "setting": "S. cerevisiae deletion strains, locus YPL078C, strain atp4, hits give low values", "result": 0.911}, {"measurement": "normalized growth", "setting": "S. cerevisiae deletion strains, locus YPL106C, strain sse1, hits give low values", "result": 1.02}, {"measurement": "normalized growth", "setting": "S. cerevisiae deletion strains, locus YPL240C, strain hsp82, hits give low values", "result": 0.978}, {"measurement": "normalized growth", "setting": "S. cerevisiae deletion strains, locus YPL256C, strain CLN2, hits give low values", "result": 0.969}, {"measurement": "normalized growth", "setting": "S. cerevisiae deletion strains, locus YPR119W, strain clb2, hits give low values", "result": 0.975}, {"measurement": "normalized growth", "setting": "S. cerevisiae deletion strains, locus YPR141C, strain kar3, hits give low values", "result": 0.983}, {"measurement": "normalized growth", "setting": "S. cerevisiae deletion strains, locus YPR163C, strain tif3, hits give low values", "result": "0.752 (active)"}, {"measurement": "normalized growth", "setting": "S. cerevisiae deletion strains, locus YPR167C, strain met16, hits give low values", "result": 0.97}, {"measurement": "normalized growth", "setting": "S. cerevisiae deletion strains, strain wtn01, hits give low values", "result": 0.919}, {"measurement": "normalized growth", "setting": "S. cerevisiae strains, strain wild type, hits give low values", "result": 0.95}]}]}
